Each structure is given as a SMILES string. Calls of active or inactive are those of the source. Rule as the data show it, unless noted: active = nuclear beta-catenin stimulation mostly above about 4.2% (no sharp cut-off); inactive = mostly below about 10%.

Test [1] in a line: Wnt pathway potentiators raising nuclear beta-catenin – imaging, WNT3A-conditioned medium, mouse C2C12, NPC library, primary screen (AID 1117326). As to conditions: stronger effect = higher value.
Test [2] in a line: stimulators of insulin release from INS-1E, primary screen, cell-based, 5 mM glucose, NPC library (AID 1117329;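 active = compound raises insulin release from rat beta cells at 5 mM glucose, no numeric limit stated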). The conditions noted are these: rat INS-1E insulin secretion, at 10 µM, stronger effect = higher value.
Test [3] can be described thus: growth inhibition of GSK3B-pretreated HCT116 cells – cell-based, CellTiter-Glo, 0.2 to 20 µM (AID 1117336;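 active = compounds lowering colon cancer cell viability after pretreatment blocking the GSK3B kinase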). As to conditions: HCT116 viability after GSK3B inhibitor, at 20 µM, stronger effect = higher value. Background: ATP-based viability assays read luminescence as a measure of living cells.
Test [4] can be described thus: inhibition of endothelial tube formation, primary screen, imaging, VEGF stimulated, CD31 staining, tube area, NPC library (AID 1117340;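 active = compound that reduces growth-factor-driven endothelial tube area in a mixed cell culture, no cutoff stated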). The conditions noted are these: VEGF-stimulated ADSC/ECFC co-culture, at 10 µM, stronger effect = higher value.
Test [5] can be described thus: GLP1 release stimulators, primary, NCI-H716, NPC library (AID 1117341;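 active = compound raises GLP1 secretion from the human gut endocrine cells, with no numeric limit stated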). The conditions noted are these: NCI-H716 cells, at 10 µM, stronger effect = higher value.
A short description of test [6]: HCT116 colon cancer cell growth inhibition, primary screen, CellTiter-Glo luminescence, NPC library (AID 1117342;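 active = compounds that lower survival of HCT116 colon cancer cells in the luminescence readout, no numeric limit stated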). The conditions noted are these: at 20 µM (top of the series).
Test [7] can be described thus: reduced SW480 viability measured with CellTiter-Glo, NPC library, primary (AID 1117343;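 active = compounds that lower viability of the colon cancer cells in the luminescence readout, with no numeric limit stated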). The conditions noted are these: CellTiter-Glo luminescence; at 20 µM (top of the series) unless noted.
Test [8] can be described thus: NPC library primary testing for decreased DLD-1 cell viability via CellTiter-Glo (AID 1117346;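 active = compounds that lower survival of DLD-1 colon cancer cells in the luminescence readout, no cutoff given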). The conditions noted are these: DLD-1 viability, CellTiter-Glo luminescence; at 20 µM (top of the series).
Test [9] is described as follows: MELAS cybrid and Rieske KO viability enhancers – cell-based, MELAS cybrids, Rieske KO mouse fibroblasts, CellTiter-Glo, primary screen (AID 1508586;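 active = mean z-score across replicates of 1.96 or higher in either the MELAS or the Rieske mutant cell line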;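 also: z relative to plate mean and SD of compound and empty wells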). The conditions noted are these: low glucose.
The target of test [10] is NAD(+) hydrolase SARM1 (Homo sapiens) (UniProt Q6SZW1). Nature of the test: blocking NAD cleavage by SARM1 SAM-TIR – cell lysate, NAD-Glo luminescence (AID 1508614;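 active = compound whose remaining NAD level is above about 45 nM, limit read from the data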;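 also: higher remaining NAD means stronger inhibition of SARM1 NADase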). As to conditions: SAM-TIR HEK293T lysate NADase, at 1 µM, stronger effect = higher value.
NAD(+) hydrolase SARM1 (Homo sapiens), sequence (Q6SZW1 whole entry, looked up): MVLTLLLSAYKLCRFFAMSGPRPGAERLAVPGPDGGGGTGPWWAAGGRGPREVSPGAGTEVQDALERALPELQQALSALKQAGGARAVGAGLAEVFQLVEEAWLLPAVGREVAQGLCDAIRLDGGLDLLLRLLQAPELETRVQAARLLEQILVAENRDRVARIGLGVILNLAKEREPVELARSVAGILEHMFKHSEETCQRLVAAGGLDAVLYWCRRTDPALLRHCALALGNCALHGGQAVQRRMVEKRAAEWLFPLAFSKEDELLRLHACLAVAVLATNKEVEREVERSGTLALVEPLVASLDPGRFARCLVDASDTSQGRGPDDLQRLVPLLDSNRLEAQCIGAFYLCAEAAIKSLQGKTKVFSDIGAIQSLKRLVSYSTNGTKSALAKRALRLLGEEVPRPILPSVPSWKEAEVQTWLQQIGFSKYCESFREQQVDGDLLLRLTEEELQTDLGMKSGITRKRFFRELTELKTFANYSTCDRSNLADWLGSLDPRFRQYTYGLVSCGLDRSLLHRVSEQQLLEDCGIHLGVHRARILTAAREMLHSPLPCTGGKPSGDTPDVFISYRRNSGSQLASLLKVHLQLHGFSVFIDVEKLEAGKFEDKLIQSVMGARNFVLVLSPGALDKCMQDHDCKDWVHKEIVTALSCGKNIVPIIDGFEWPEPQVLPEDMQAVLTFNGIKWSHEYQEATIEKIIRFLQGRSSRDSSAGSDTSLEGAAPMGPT
A short description of test [11]: P. berghei load reduction in hepatocytes – cell-based, HepG2, luciferase luminescence, HepG2 viability, primary screen (AID 624349; in the data active = parasite load remaining mostly below about 12%, no sharp cut-off; inactive = mostly above about 10%;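 also: 100% = mean of DMSO negative control wells on the same plate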). The conditions noted are these: P. berghei liver stage in HepG2, luciferase luminescence, concentration not given here; parasite load remaining: stronger effect = lower value; viability: measured here: HepG2 viability without parasites.
Test [12] is described as follows: blockers of cellular phospholipid synthesis – cell-based, LOPAC library, screen 4, primary screen (AID 1347384; call rule not given here). As to conditions: animal cells, phospholipid biosynthesis inhibition screen; at 10 µM.
[13] abbreviates: MELAS cybrid survival, CellTiter-Glo 48 h, stronger effect = higher value.
Where [14] appears, read: Rieske KO mouse fibroblast survival, CellTiter-Glo 72 h.

`Cc1cccn2c(=O)c(-c3nnn[nH]3)cnc12`: the nuclear beta-catenin stimulation is 3% (inactive) in test [1] (at 10 µM) and 1.7% in test [1] (stimulation, at 2 µM). Moreover, the insulin secretion stimulation in test [2] was -1.3% (inactive). Moreover, the viability decrease in test [3] was 2.1% (inactive). In addition, the tube area decrease in [4] was -6.7% (inactive). Besides, in test [5], the GLP1 secretion stimulation was 3.6% (inactive). Moreover, the inhibition of viability in test [6] was 13.5% (inactive). The viability decrease (inhibition) was 8.4% (inactive) in test [7] and -1.9% (inactive) in test [8]. The results for the z-score in test [9] (setting [13]) and in [9] (setting [14]) were 0.721 (inactive) and -0.0743, respectively.

`Cc1ncc([N+](=O)[O-])n1C`: the nuclear beta-catenin stimulation in test [1] (at 10 µM) was 1.7% (inactive); in test [1] (stimulation, at 2 µM), 22.2%. The insulin secretion stimulation in test [2] was 4.1% (inactive). Moreover, the viability decrease in [3] is 38.9% (inactive). In addition, the tube area decrease in [4] was -11.6% (inactive). Moreover, the GLP1 secretion stimulation in test [5] is -0.5% (inactive). For the same compound, in [6], the inhibition of viability was -2.3% (inactive). Also, the viability decrease (inhibition) was -12.5% (inactive) in test [7] and -4.4% (inactive) in [8]. Also, the remaining NAD in test [10] was 10 nM (inactive).

Consider `OC[C@@H](O)[C@@H](O)[C@H](O)[C@H](O)CO`, for which the nuclear beta-catenin stimulation was 0.7% (inactive) in [1] (at 10 µM) and 0.6% in [1] (stimulation, at 2 µM). Also, the insulin secretion stimulation in test [2] was -2% (inactive). In addition, the viability decrease in test [3] is -4.45% (inactive). The tube area decrease in test [4] is 4.3% (inactive). Also, in test [5], the GLP1 secretion stimulation was 1.1% (inactive). Also, in test [6], the inhibition of viability was -9.6% (inactive). Also, the results for the viability decrease (inhibition) in test [7] and in test [8] were 40.5% (inactive) and 8.25% (inactive), respectively. In test [10], the remaining NAD is 10 nM (inactive).

`O=C(O)CCCCC(=O)O`: the nuclear beta-catenin stimulation is 0.3% (inactive) in [1] (at 10 µM) and -0.9% in [1] (stimulation, at 2 µM). For the same compound, the insulin secretion stimulation in [2] is -0.6% (inactive). The viability decrease in test [3] is -6.5% (inactive). Further, the tube area decrease in [4] is -7.7% (inactive). In addition, in [5], the GLP1 secretion stimulation is 1.4% (inactive). In [6], the inhibition of viability was -4.8% (inactive). Further, the viability decrease (inhibition) in test [7] is 25% (inactive); in test [8], 11.8% (inactive). Besides, the remaining NAD in test [10] was 10 nM (inactive).

Turning to `NCCNCCNCCNCCN`, the nuclear beta-catenin stimulation in test [1] (at 10 µM) was -1.7% (inactive); in test [1] (stimulation, at 2 µM), -1.3%. In addition, in [2], the insulin secretion stimulation was 4.1% (inactive). Moreover, in [3], the viability decrease is -0.2% (inactive). For the same compound, in [4], the tube area decrease was -4.2% (inactive). In test [5], the GLP1 secretion stimulation is -2.1% (inactive). Further, in test [6], the inhibition of viability was 16% (inactive). Further, the viability decrease (inhibition) in test [7] was 17.8% (inactive); in test [8] it was 4.2% (inactive). Further, the figures for the z-score in test [9] (setting [13]) and in [9] (setting [14]) were -0.618 (inactive) and 0.462, respectively.

As to `COc1cc(O)c(C(=O)c2ccccc2)cc1S(=O)(=O)O`, the nuclear beta-catenin stimulation was -0.8% (inactive) in test [1] (at 10 µM) and 0.1% in test [1] (stimulation, at 2 µM). The insulin secretion stimulation in test [2] is -1.1% (inactive). Further, the viability decrease in test [3] is -7.35% (inactive). For the same compound, the tube area decrease in [4] was -4.4% (inactive). Further, the GLP1 secretion stimulation in [5] was -0.7% (inactive). Besides, the inhibition of viability in [6] was -1.4% (inactive). Also, the results for the viability decrease (inhibition) in test [7] and in test [8] were -19.9% (inactive) and 4.15% (inactive), respectively. The remaining NAD in [10] is 10 nM (inactive).

For `O=P(O)(O)C(Cl)(Cl)P(=O)(O)O`, the parasite load remaining in test [11] is 33.9% (inactive). For the same compound, the viability in test [11] was found to be 100%. Further, the nuclear beta-catenin stimulation was 1% (inactive) in [1] (at 10 µM) and 0.9% in test [1] (stimulation, at 2 µM). Besides, in [2], the insulin secretion stimulation was 5.1% (inactive). Moreover, the viability decrease in [3] was -1.2% (inactive). Moreover, the tube area decrease in test [4] was 26.4% (inactive). For the same compound, in test [5], the GLP1 secretion stimulation was -4.3% (inactive). For the same compound, the inhibition of viability in test [6] is 11.1% (inactive). Further, the figures for the viability decrease (inhibition) in test [7] and in test [8] were 26.6% (inactive) and -2.9% (inactive), respectively. In addition, the compound was classed as inactive in test [12]. Moreover, the z-score was 0.218 (inactive) in test [9] (setting [13]) and -0.285 in [9] (setting [14]).

The term viability denotes a read-out of living cells in per cent, often relative to untreated cells.

The values above are taken from PubChem BioAssay.
